Compound activity deposited in PubChem by several laboratories.
CHO-K1 Ca antag – M1 antagonist counterscreen hit in parental CHO-K1 cells; ATP-induced calcium, Fluo-8 fluorescence; AID 602250; 360,000 compounds, 0.6% hits; inhibition, % at 3 µM;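 active means inhibition above a per-plate cutoff, the plate's mean sample inhibition plus 3 SD, cut at about 24% in these data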;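 further: 0% = DMSO plus EC80 ATP and 100% = DMSO alone without ATP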
TMEM16A act – activates or potentiates the mouse TMEM16A chloride channel. AID 623877. 340,000 compounds, 0.3% hits. HEK293 TMEM16A/YFP-H148Q/I152L, iodide quench fluorescence; hits give low values. B-score at 10 µM;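 active means fluorescence-ratio B-score plate-corrected deviation score at least 3 library SD below zero, with starting fluorescence score within 5 deviations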;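 further: channel opened by trigger with iodide after compound preincubation; score built on the fluorescence ratio of max minus min over baseline; more negative score means more quench and so TMEM16A activation or potentiation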
NTR1 agonist – NTR1 (human) agonism. P30989. NTR1-U2OS beta-arrestin-GFP spot imaging, agonist mode. activation, % at 20 µM. 330,000 compounds, 0.17% hits;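 active means activation at or above 40% of the spot to cytoplasm intensity ratio, with at least 20 cells analyzed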;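 further: 0% = DMSO without peptide and 100% = 100 nM NTR1 peptide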
M1 PAM parental – M1 PAM counterscreen hit in parental CHO-K1 cells | ATP EC20, Fluo-8 calcium fluorescence; 0% at ATP EC20, 100% at ATP max | activation, % at 3 µM | 360,000 compounds, 0.02% hits;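 active means activation above the run cutoff, the mean activation of all test compounds plus 3 SD, cut at about 40% in these data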;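 further: peak over basal fluorescence ratio in a 140 s read after ATP addition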
CHO-K1 Ca ag – M1 agonist counterscreen hit in parental CHO-K1 cells; activation, % at 3 µM; Fluo-8 calcium fluorescence; scaled to maximal ATP response, vehicle zero; 360,000 compounds, 0.48% hits; in the data active means activation above about 15%;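 further: untransfected CHO-K1 host cells lacking M1 receptor as counterscreen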
ANO1 block – inhibitors of mouse TMEM16A calcium-activated chloride channel; Q8BHY3; HEK293 TMEM16A/YFP iodide influx fluorescence, ionomycin; normalized B-score (activity score, 25-100; higher = stronger inhibition) at 10 µM; 310,000 compounds, 1.2% hits; AID 588511;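 active means ratio plate-corrected score three or more library SD toward inhibition, starting fluorescence score within five deviations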;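 further: score derived from kinetic fluorescence span divided by baseline fluorescence per well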
The depositor's hits bear a star; i = inactive; nt = not tested or not shown; ! = a repeat was not active. Shown are actives, neighbours in structure and some others; about 2.2% of the full set was active somewhere.

SMILES	CHO-K1 Ca antag	TMEM16A act	NTR1 agonist	M1 PAM parental	CHO-K1 Ca ag	ANO1 block
Cc1ccccc1CN(C)C(C)C(=O)Nc1ccccc1F (stereo not given)	-5	i	0	18	19*	i
OCC[C@@H]1C[C@H](O)[C@@H](O)[C@]2(OCc3cc(C(F)(F)F)ccc32)O1	15	nt	nt	3	0	nt
COc1ccc(C(=O)c2cnc(C(C)C)n2C)cc1	-16	i	2	8	1	i
CCOC(=O)CN1c2ccccc2NC(=O)CC1C (stereo not given)	-29	i	1	43*	1	i
O=C1C=C(/C=C/C2C=CC=CC2)C[C@@H](c2ccc(Cl)cc2)C1 (stereo not given in full)	-8	-9.8*	5	5	0	nt
COCCn1c(COC)nc2ccccc21	-2	i	-1	-4	0	i
S=C(NCCN1CCOCC1)N/N=C/c1c2ccccc2cc2ccccc12	1	i	2	5	0	i
CC1(C(=O)NS(=O)(=O)C2CC2)CCCN(C(=O)c2cccc(Cl)c2)C1 (stereo not given)	-6	nt	nt	5	0	nt
Cc1ccc(C(=O)NN2C(=O)CSC2=S)cc1	-8	i	2	3	4	i
CCN(CC)S(=O)(=O)c1ccc(C(=O)Nc2ccc(OCC(=O)N3CCOCC3)cc2)cc1	-17	-12*	0	15	4	i
COc1ccc(C2=NS(=O)(=O)N(C)C(C(=O)NCc3ccccc3)=C2)cc1OC	-10	i	0	23	4	i
NS(=O)(=O)c1ccc(CCNC(=O)C(=O)NCC2OCCN2S(=O)(=O)c2cccs2)cc1 (stereo not given)	-1	i	0	5	1	i
CCCCN(CCCC)S(=O)(=O)c1ccc(NC(=O)c2cccs2)cc1	-40	i	9	21	2	100*
COc1ccc(C(=O)C2CCCN(C(=O)CCc3ccccn3)C2)c(C)c1 (stereo not given)	-8	i	0	-6	2	i
O=C(NCc1ccco1)c1sc(=S)n2c1[nH]c(=O)c1ccccc12	-16	i	5	2	6	100*
CC(C)c1ccc(NC(=O)CN(C)C2=NS(=O)(=O)c3ccccc32)cc1	5	nt	nt	11	1	nt
CSc1ncccc1C(=O)OCn1nnc2ccccc2c1=O	2	i	-1	0	1	i
COc1ccc(CNC(=O)c2cc(C)nc3ccccc23)cc1OC	6	-5.6*	1	12	1	i
O=C(Cn1ncc2c3ccccc3n(Cc3ccccc3F)c2c1=O)NCCN1CCOCC1	-4	i	0	-4	1	i
CCOc1ccc(N2CC(C(=O)Nc3ccc(S(=O)(=O)N4CCCCC4)cc3)CC2=O)cc1 (stereo not given)	68*	i	1	15	0	i
Cc1cccc(OCC(=O)NCC(=O)N/N=C/c2cc(Br)ccc2OCc2ccccc2)c1	14	i	0	6	18*	i
O=c1[nH]c(=S)[nH]c2c1[C@H](CCc1cccc(Cl)c1)O[C@H](C1CCCC1)C2	-31	nt	nt	41*	2	nt
COc1ccc(-c2csc(/C(C#N)=C\c3ccc(OC)c([N+](=O)[O-])c3)n2)cc1	21	i	-1	-11	0	i
CCOC(=O)c1sc(NC(=O)CSc2nc(-c3ccco3)cc(C(F)(F)F)n2)c(C(=O)OC)c1C	-22	i	-1	17	0	i
C=CCOc1ccccc1C(=O)/C=C1/C(=O)Nc2ccccc21	12	i	50*	2	3	i
SMILES	CHO-K1 Ca antag	TMEM16A act	NTR1 agonist	M1 PAM parental	CHO-K1 Ca ag	ANO1 block
CC1=C(c2ccccc2)C=NNCC1=O	-13	i	nt	19	1	nt
CC(C)N1CCc2c(sc(NC(=S)NC(=O)c3ccccc3)c2C#N)C1	-5	i	-3	17	3	i
CCCCNC(=O)N1CCN(c2ccnc3cc(Cl)ccc23)CC1	4	i	0	7	16*	i
COc1ccc(NS(=O)(=O)c2ccc3c(c2)OCCO3)cc1OC	36*	i	2	-2	14	i
CC(=O)N1CCCC(C)(C(=O)N(C)Cc2cccc3ccccc23)C1 (stereo not given)	-13	nt	nt	-1	0	nt
CN(Cc1ccccc1)C(=O)c1[nH]cnc1C(=O)NCc1ccc(CNC(=O)OC(C)(C)C)cc1	-3	i	1	-19	7	nt
Cc1nn(CC(=O)NCc2ccc(C(=O)O)cc2)c(C)c1[N+](=O)[O-]	24*	i	0	-15	2	i
Cc1cc(C)c(N2CCN(S(=O)(=O)N3CCCCCC3)CC2)c(C)c1	1	-22*	1	3	0	25*
O=[N+]([O-])c1c(Nc2ccc(O)cc2)cc(Cl)c2nonc12	45*	-8.3*	-4	-3	-1	100*
Cc1ccc(-c2nc3ncccc3o2)cc1NC(=O)c1cc2ccccc2o1	-3	i	4	10	0	i
CC(C)OC(=O)CSc1nnc(CNc2ccc(Cl)cc2)n1Cc1ccccc1	36*	i	3	-8	4	i
O=C(O)CC1=C(O)C(=O)N(c2ccccc2)C1c1ccc(Br)cc1 (stereo not given)	-11	-13*	0	0	0	i
COc1ccc(NS(=O)(=O)c2ccc(C(=O)N3CCN(c4ccc(F)cc4)CC3)cc2)cc1	1	i	3	-7	16*	nt
CCOC(=O)CSc1nnc(CNc2ccc(Cl)cc2)n1Cc1ccccc1	12	i	-1	0	7	i
Cc1cc(NC(=O)Cc2ccccc2)c2ccccc2n1	11	i	0	3	14	25*
CCN1CCN(Cc2ccc(NC(=O)c3ccc(C)c(NC(=O)c4c[nH]c5cc(C(F)(F)F)ccc5c4=O)c3)cc2C(F)(F)F)CC1	26*!	i	4	-16	0	i
COCC(C)n1c(C)cc(C(=O)CSc2nnc(-c3ccco3)o2)c1C (stereo not given)	-15	i	4	16	3	nt
CCOc1ccc(CCN2C(=O)C(=O)N([C@@H](CC(C)C)CN3CCC[C@H]3CN3C(=O)C(=O)NC[C@@H]3CC(C)C)C[C@@H]2Cc2ccc(O)cc2)cc1	2	nt	nt	9	0	nt
Cc1ccccc1C(=O)N1CCN(c2ccc(NC(=O)c3ccc4c(c3)OCCO4)cc2)CC1	0	i	8	-15	19*	25*
CCC1CCCCN1S(=O)(=O)c1ccc(C(=O)Nc2nnc(-c3ccccc3Cl)o2)cc1 (stereo not given)	-8	i	1	21	0	100*
Cc1nnc(SCC2=C(C(=O)O)N3C(=O)[C@@H](NC(=O)Cn4cnnn4)[C@H]3SC2)s1	2	i	0	6	0	100*!
O=C(Nc1ccccc1Cl)NC1CCCCCCC1	7	i	2	-10	23*	i
